A selection: hits, their analogues and other compounds. The true share with any hit is near 6.9%.
Cy5 interf NS3h = Cy5 fluorescence quenchers or enhancers, artefact control for HCV NS3 helicase inhibitor project, biochemical, ChemBridge library, Cy5 readout | 6% of 16,000 active | fluorescence interference ratio at 100 µM | Cy5-dT15 DNA with NS3h, fluorescence interference; actives lie on both sides; signal over control mean, under 1 quenches;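 active = compound fluorescence over control fluorescence at most 0.8, a quencher, or at least a set upper limit, an enhancer; inactive = ratio between 0.8 and the set upper limit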
HCV NS3h FP = HCV NS3 helicase inhibitors, primary screen, biochemical, fluorescence polarization, ChemBridge library | NS3h Cy5-dT15 DNA binding | inhibition, % at 100 µM | 1.6% of 16,000 active;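 active = inhibition above the average over every tested compound plus 3 SD, cut at about 40% in these data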
The depositor's hits bear a star.

SMILES	Cy5 interf NS3h	HCV NS3h FP
Cc1ccc(-c2nnc(-c3cccc(S(=O)(=O)N4CCOCC4)c3)o2)cc1	1	2
CCOC(=O)Nc1n[nH]c(NC(=O)OCC)c1[N+](=O)[O-]	0.66*	12
Cc1nc(N=C(N)NC(=O)c2ccccc2N)nc2ccccc12	1.2*	17
COc1ccccc1N1C(=O)NC(=O)C(=Cc2cc(OC)c(O)c([N+](=O)[O-])c2)C1=O	0.87	34
Cc1ccc(C(=O)N/C(=C\c2cccc([N+](=O)[O-])c2)C(=O)Nc2ccc(C)c(C)c2)cc1	1.2*	2
COC(=O)c1cc2nc(-c3ccc(OC)cc3)cc(C(F)(F)F)n2n1	1	1
COc1ccc(C2CC(C(F)(F)F)n3ncc(C(=O)NC(C)(C)C)c3N2)cc1 (stereo not given)	0.69*	8
COc1ccc(/C=C(\C#N)C(=O)Nc2ccc(F)cc2)cc1C	1	10
COc1ccccc1C1C(C(=O)Nc2ccccc2)=C(C)NC(C)=C1C(=O)Nc1ccccc1	0.91	15
O=C(N/N=C\c1ccc(Cl)cc1)c1ccc(O)cc1	0.93	0
CCC(=O)Oc1cc2oc(CC)c(-c3nc(C)cs3)c(=O)c2cc1CC	0.91	18
CN(C)CC(O)CN(c1ccccc1)S(=O)(=O)c1ccc([N+](=O)[O-])cc1 (stereo not given)	0.79*	0
Cc1ccccc1NC1(c2ccccc2Cl)C(=O)c2ccccc2C1=O	0.74*	9
O=C(Nc1ccc(I)cc1Cl)c1ccc(-c2cccc(Cl)c2)o1	0.99	-6
O=C1c2ccccc2C(=O)N1/N=C\c1c(O)ccc2ccccc12	0.62*	9
COc1ccc(NC(=O)CN(c2ccc(OC)cc2)S(C)(=O)=O)cc1	1	7
O=C(NCc1ccco1)c1cc2nc(-c3ccccc3)cc(C(F)(F)F)n2n1	1.1	1
O=C1OC2C=CC(Br)=CC2=CC1C(=O)N1CCSC1c1ccccc1Cl (stereo not given)	0.73*	21
CCOc1cc(/C=C2\C(=O)NC(=O)N(c3ccc(Cl)cc3)C2=O)cc(Br)c1OC	1	7
O=C(NCc1ccc(Cl)cc1)c1ccc(I)cc1	0.98	21
CCCc1cc(=O)n2[nH]c(-c3ccc(C)cc3)cc2n1	1.2*	30
CCCN(CCC)CCCNC(=O)C(=O)NCc1ccco1	1.1	3
COCC(=O)Nc1nc2ccccc2s1	0.67*	-2
CCCCOc1cccc(C(=O)Nc2ccc(N(CC)CC)cc2)c1	1.1	1
COc1cc(C2C3=C(CC(C)(C)CC3=O)OC3=C2C(=O)CC(C)(C)C3)cc(I)c1O	1.1	7
SMILES	Cy5 interf NS3h	HCV NS3h FP
O=C(NCCCN1CCOCC1)c1cccc(Cl)c1	0.75*	10
CC(C)NC(=O)c1cnn2c1NC(c1ccc(Br)cc1)CC2C(F)(F)F (stereo not given)	1.1	10
O=C(Nc1ccc(F)cc1F)c1nn2c(c1Cl)NC(c1cccs1)CC2C(F)(F)F (stereo not given)	0.74*	12
Cc1ccc2nc3nc(C)cc(C)c3c(N)c2c1	0.71*	-5
O=C(Nc1ccncc1)Nc1ccccn1	1	5
CCOC(=O)c1ccc(NC(=O)/C=C/c2ccc(Cl)cc2)cc1	1.1	13
Cc1cc(C)cc(NC(=O)c2ccc(C)c([N+](=O)[O-])c2)c1	1	-7
COc1ccc(-c2nn(-c3ccccc3)cc2/C=c2\sc3nc(-c4ccc(Cl)cc4)nn3c2=O)cc1	1.1	13
O=C(CSCC(=O)Nc1ccc([N+](=O)[O-])cc1)Nc1ccccc1	0.62*	6
Cc1cccc(N2C(=O)NC(=O)/C(=C\c3ccc(Oc4ccc([N+](=O)[O-])cn4)cc3)C2=O)c1	1	20
Cc1ccc(C(=O)NC(NC(=S)Nc2ccccc2)C(Cl)(Cl)Cl)cc1 (stereo not given)	0.96	0
O=C(Nc1ccc(F)c([N+](=O)[O-])c1)C(c1ccccc1)c1ccccc1	1	8
COCCCNC(=O)c1ccc(CN(c2ccccc2)S(C)(=O)=O)cc1	0.79*	8
COc1ccc(N(CC(=O)Nc2cc(OC)ccc2OC)S(=O)(=O)c2ccc(OC)c(OC)c2)cc1	1.1	11
Cc1ccc(-c2ccc(/C=C3\SC(=S)NC3=O)o2)c([N+](=O)[O-])c1	0.89	20
COc1ccccc1NC(=O)/C(=C/c1ccco1)NC(=O)c1ccc(C)cc1	1.3*	10
Cc1ccnc(NC(=O)Cc2ccc(Cl)cc2)c1	1.1	6
O=C1OC2C=CC=CC2C=C1C(=O)N1CCSC1c1ccc2c3c(cccc13)CC2 (stereo not given)	1	10
Cc1ccc(C)c(S(=O)(=O)Nc2ccccc2)c1	0.94	7
FC(F)(F)c1cc(/C=C/c2ccccc2)no1	1.2	6
O=C(Nc1ccc(Cl)c(Cl)c1)c1cc([N+](=O)[O-])ccc1N1CCCCC1	0.92	4
CCOC(=O)Cc1nnc2c(NC(C)C)nc3nonc3n12	1.1	7
Cc1ccccc1N1OC2C(=O)N(c3ccccc3)C(=O)C2C1c1ccco1 (stereo not given)	1.1	14
O=C(c1cccnc1)N1CCC(Cc2ccccc2)CC1	1.1	-3
CCOC(=O)CNC(c1ccccc1)c1cc(Br)ccc1N (stereo not given)	0.96	6
SMILES	Cy5 interf NS3h	HCV NS3h FP
CC1=C(C(=O)Nc2ccccc2Cl)C(c2ccc(F)cc2)NC(=S)N1 (stereo not given)	0.97	1
COc1cccc(C=C2C(=O)c3ccccc3C2=O)c1	1	24
COc1ccc(NC(=O)CN(c2cccc([N+](=O)[O-])c2)S(=O)(=O)c2ccccc2)c(OC)c1	0.7*	28
O=C(Oc1cccc2ccccc12)c1ccco1	0.57*	3
O=C1NC(=S)N(c2ccc(Cl)cc2)C(=O)C1=Cc1ccsc1	0.89	26
COc1cc(NS(=O)(=O)c2ccccc2)c2ncccc2c1	0.99	14
O=C(NCCN1CCOCC1)c1cnn2c1NC(c1ccco1)CC2C(F)(F)F (stereo not given)	1	0
Cc1ccc(S(=O)(=O)N=C(c2ccccc2)N(C)C)cc1	1	-4
O=[N+]([O-])c1ccc(-c2cn3c(n2)sc2ccccc23)cc1	0.65*	2
CC1CCN(c2cccc3c2C(=O)c2ccccc2C3=O)CC1	1	8
CCC(C)c1ccc(OCCOc2ccc(C=C3C(=O)NC(=S)NC3=O)cc2)cc1 (stereo not given)	0.92	46*
Cc1ccc(/C=C/C(=O)NC(=S)Nc2ccc(S(N)(=O)=O)cc2)cc1	1.1	-1
CN(C)c1cccc(C(=O)NC2CCCCCC2)c1	1.1	8
Cc1ccc(N2C(=O)NC(=O)/C(=C/c3cc(C)n(-c4ccc([N+](=O)[O-])cc4)c3C)C2=O)cc1	1	1
O=[N+]([O-])c1ccc(N2CCOCC2)cc1NCCc1ccccc1	0.67*	30
COC(=O)c1nnn(-c2cc3nccnc3cc2F)c1C(=O)OC	0.72*	6
CC(=O)NC(c1ccccc1Cl)c1c(OC(C)=O)ccc2ccccc12 (stereo not given)	0.99	4

Screening data deposited in PubChem by Milwaukee Institute for Drug Discovery.
